# This is a sample that favours compounds with a hit; in the whole collection about 3.5% have one here.
# GPR151 activ: human GPR151 activation | Q8TDV0 | 650,000 tested, 1% active | activation, % at 11.2 µM | PathHunter beta-arrestin GPR151 cells, luminescence; in the data active = activation above about 4.9%
# TEAD-YAP inh: TEAD-YAP interaction inhibition. HEK-TIYL cells, TEAD-Gal4/YAP UAS-luciferase luminescence. inhibition, % at 9.12 µM. 640,000 tested, 1.4% active. AID 1259422; in the data active = inhibition above about 32%
# FBW7 activator: activators of human E3 ligase FBW7. AlphaScreen FBW7–phospho-cyclin E peptide binding, activator screen. AID 1259310. Q969H0. normalized activity (activation), % at 26.1 µM. 650,000 tested, 0.13% active; in the data active = normalized activity above about 1.9%;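 note: purified mutant Fbw7 with reduced substrate affinity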
# Target sequence (Q969H0 whole entry, looked up): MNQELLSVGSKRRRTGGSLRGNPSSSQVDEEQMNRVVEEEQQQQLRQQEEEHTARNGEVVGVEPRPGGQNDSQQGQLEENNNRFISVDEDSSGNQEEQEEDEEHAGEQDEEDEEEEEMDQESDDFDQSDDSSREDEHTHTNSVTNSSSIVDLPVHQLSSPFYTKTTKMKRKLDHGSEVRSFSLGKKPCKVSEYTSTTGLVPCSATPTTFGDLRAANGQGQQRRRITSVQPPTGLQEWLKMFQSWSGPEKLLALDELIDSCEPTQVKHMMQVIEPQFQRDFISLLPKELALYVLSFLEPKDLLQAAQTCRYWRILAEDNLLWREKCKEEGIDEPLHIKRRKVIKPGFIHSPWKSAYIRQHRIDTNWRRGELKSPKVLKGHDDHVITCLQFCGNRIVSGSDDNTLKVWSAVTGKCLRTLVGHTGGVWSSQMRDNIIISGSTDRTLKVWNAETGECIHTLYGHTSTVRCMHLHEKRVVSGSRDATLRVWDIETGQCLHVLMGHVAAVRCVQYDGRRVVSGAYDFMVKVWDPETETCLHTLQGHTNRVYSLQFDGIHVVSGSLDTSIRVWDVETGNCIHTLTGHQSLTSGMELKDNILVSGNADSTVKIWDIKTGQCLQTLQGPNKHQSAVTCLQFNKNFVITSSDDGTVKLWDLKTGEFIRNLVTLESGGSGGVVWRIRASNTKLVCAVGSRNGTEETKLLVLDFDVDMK
# MITF inh: human MITF inhibition, primary screen. 650,000 tested, 0.91% active. inhibition, % at 2.6 µM. AlphaScreen MITF homodimerization, bead proximity signal; in the data active = inhibition above about 50%
# A number is an active result; - = inactive; . = no result shown; ! = not confirmed by another sample.
SMILES,GPR151 activ,TEAD-YAP inh,FBW7 activator,MITF inh
Nc1nonc1-n1nnc(C(=O)N/N=C/c2ccccc2[N+](=O)[O-])c1CN1CCCCC1,-,-,-,-
Nc1c(C(=O)c2ccccc2)sc2nc3c(cc12)CCCC3,-,39.8,-,-
COc1ccc(C(=O)Nn2c(SCC(=O)c3ccc(F)cc3)nc3ccccc3c2=O)cc1,-,46.2,-,-
O=C(COc1ccccc1-c1ccccc1)N/N=C/c1ccncc1,-,52,-,-
O=C(CCNC(=O)c1ccccc1Br)NCc1ccccc1Cl,-,-,-,-
CCN=c1scc(C)n1/N=C/c1ccc2c(c1)OCCO2,-,-,-,-
O=C(N/N=C/c1cccnc1)c1cc(Br)ccc1OCc1ccccc1,-,33,-,-
O=C(Nc1ccc(Oc2ccccc2)cc1)c1ccc(F)c(S(=O)(=O)NC2CCCCC2)c1,-,58,-,-
CCC(=O)Nc1c2c(nn1-c1ccccc1)CS(=O)C2 (centres undefined),-,-,-,-
Cc1cc(C(=O)Nc2ccc3c(c2)OCCO3)cs1,-,40.7,-,-
O=C(NC1CCCCCC1)/C(=C/c1ccco1)n1nnnc1-c1ccccc1,-,34,-,-
O=C(NCCOc1cccnc1)c1ccc(OC2CCN(CCc3ccccc3)CC2)cc1,-,42,-,-
COc1ccc(-c2nccc(Nc3cc(OC)c(OC)c(OC)c3)n2)cn1,-,60.2,-,-
COc1cc(OC)c(OC)cc1CNc1nc(C)c(-c2ccn(CCO)n2)s1,-,37,-,-
Cc1cc(NCc2ccccc2)nc(Nc2ccc(-n3ccnc3)cc2)n1,-,35.5,-,-
Cc1cccc(NC(c2ccc(Cl)cc2)c2ccc3cccnc3c2O)n1 (centres undefined),-,90,-,-
Cc1sc2nc(Cc3ccccc3)nc(N3CCCC3)c2c1C,-,-,-,-
Cc1ccc(-c2nc(N3CCN(C)CC3)c3ccccc3n2)cc1,-,-,-,-
CCc1cc(OCCCN2CCNCC2)ccc1Cl,-,-,-,-
O=C(CNS(=O)(=O)c1ccccc1)OCC(=O)c1ccc(OCc2ccccc2)cc1,-,-,-,-
COc1cccc(-c2nc(COC(=O)c3[nH]c(C)c(C(C)=O)c3C)cs2)c1,-,44,-,-
CCC1=Nc2cc(C(=O)NCC(OC)OC)ccc2Sc2ccc(C)cc21,-,60.4,-,-
COc1ccc(CCNc2nc(Nc3ccc(N4CCOCC4)cc3)ncc2C)cc1,-,64,-,-
COc1cc(OC)cc(C(=O)N/N=C(\C)CC(=O)Nc2ccc(Br)cc2)c1,-,54.3,-,-
Cc1nn(C)c(C)c1-c1cc(NCc2ccccc2)nc(N)n1,-,-,-,-
SMILES,GPR151 activ,TEAD-YAP inh,FBW7 activator,MITF inh
COc1ccc(S(=O)(=O)Oc2cccc3ccc(C)nc23)cc1OC,-,-,1.9,-
O=C(Nc1ncc([N+](=O)[O-])s1)c1ccc(Br)cc1,-,65,-,-
CCOc1ccc(Nc2nc(-c3ccc(OC)c(OC)c3)c(CC(=O)O)s2)cc1,-,34,-,-
CCOc1cccc(/C=C2/NC(=S)NC2=O)c1O,-,51,-,-
CCc1nnc(NC(=O)c2ccc(OC)cc2)s1,-,40.5,-,-
c1ccc(CNc2ccnc(Nc3ccc(N4CCOCC4)cc3)n2)cc1,-,41.4,-,-
CCOC(=O)c1c(N)sc(C(=O)Nc2ccc(C)c(Cl)c2)c1C,-,34.8,-,-
COc1cn(CC(=O)Nc2cccc(C)c2)c(CSc2ncccn2)cc1=O,-,-,-,-
C=CCNC(=O)N1CCc2nc(-c3ccc(OC)cc3C)c3c(c2C1)CO[C@@H](c1ccccc1)C3,-,.,-,-
CCCOc1ccc(OCCCNC(C)CC)cc1 (centres undefined),-,-,-,-
CCOc1cccc2cc(-c3csc(Nc4ccccc4Cl)n3)c(=O)oc12,-,-,-,-
Cc1c(Cl)c(C(F)(F)F)nn1CC(=O)Nc1cccnc1Cl,-,-,-,-
CC(C)c1nccn1CC1CCN(C(=O)c2ccccc2Cl)CC1,-,33,-,-
Oc1c(C(Nc2ncccn2)c2ccc(F)cc2)ccc2cccnc12 (centres undefined),-,-,-,-
COc1cc(Nc2nc(Nc3cccc(N(C)C)c3)ncc2C)cc(OC)c1OC,-,54,-,-
COC(=O)c1c(N)sc(C(=O)Nc2cccc(Cl)c2C)c1C,-,69.2,-,-
NC(=S)NNc1cccc2cccnc12,-,-,-,74!
NC(=O)c1ccc(-c2cc(NCCc3ccc(O)cc3)nc(N)n2)cc1,-,-,-,-
CCN1CCN(CCC(=O)Nc2ccccc2)CC1,-,-,-,-

# Compound activity: PubChem, The Scripps Research Institute Molecular Screening Center
